Assay outcomes as filed in PubChem BioAssay.
ATXN2 expr inh: ATXN2 expression inhibition; 360,000 tested, 0.72% active; Potency, µM (series often up to 57 µM), hits mostly inhibitors; HEK-293 ATXN2-luciferase reporter, luminescence, 24 h; further: nearly all actives have a fitted effect of over 55% in size
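ATXN2-luciferase reporter cells (luciferase flanked by upstream and downstream ATXN2 gene portions) were treated 24 h at 37 °C with compounds at up to 57 uM. SteadyGlo luminescence gave expression; GF-AFC fluorescence gave viability.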
IL1B secr inh: inhibitors of inflammasome signaling (IL-1 beta secretion) | THP-1 LPS/ATP IL-1B secretion, AlphaLISA, 16 h; stronger effect = lower value | activity change, % at 57.5 µM | 360,000 tested, 4.7% active; in the data active means activity change below about -50%; inconclusive means mostly about -30% to -49%
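Secreted IL-1B measured by AlphaLISA bead assay after 16 h compound exposure of THP-1 cells; compounds (final up to 57.5 uM) added 1 h before LPS (250 ng/mL) and ATP (1.25 mM) stimulation; lower signal means less secretion.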
D3 antag: D3 dopamine receptor (human) antagonism; max response, negative = inhibition, %; AID 652054; 360,000 tested, 2.5% active; D3R cells, DiscoveRx beta-arrestin luminescence, antagonist mode; stronger effect = lower value; in the data active means max response below about -50%; inconclusive means no clear call, values can overlap the other calls
Target sequence (P35462 whole entry, looked up): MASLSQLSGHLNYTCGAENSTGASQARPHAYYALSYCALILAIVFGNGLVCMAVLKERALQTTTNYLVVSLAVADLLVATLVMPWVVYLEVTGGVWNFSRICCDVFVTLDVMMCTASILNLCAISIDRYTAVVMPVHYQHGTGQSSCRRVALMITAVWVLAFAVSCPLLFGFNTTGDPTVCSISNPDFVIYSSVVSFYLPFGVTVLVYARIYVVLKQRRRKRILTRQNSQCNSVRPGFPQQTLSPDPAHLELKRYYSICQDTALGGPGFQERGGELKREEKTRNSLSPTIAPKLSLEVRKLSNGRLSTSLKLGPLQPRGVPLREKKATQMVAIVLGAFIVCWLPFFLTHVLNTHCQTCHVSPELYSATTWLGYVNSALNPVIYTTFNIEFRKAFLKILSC
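Cells expressing the human receptor were seeded at 1500 cells/well, incubated overnight at 37 degrees C in 5% CO2, then exposed to library compounds with dopamine controls for 90 minutes at 37 degrees C before luminescent detection.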
S2 tox: reduces viability in counter-screen for ATXN expression inhibitors | S2 cells (HEK-293 line with an ATXN2-luciferase reporter) viability, CellTiter-Fluor protease fluorescence, 24 h | Potency, µM (doses to about 56.7 µM), hits mostly cytotoxic | 400,000 tested, 0.49% active | AID 651635; further: nearly all actives have a fitted effect of over 40% in size
Integrin act MD: activators of alpha7 integrin expression for muscular dystrophy. 350,000 tested, 0.064% active. Potency, µM (top dose mostly 38.3 µM), actives largely listed as activators. alpha7betagal myoblasts, beta-gal FDG fluorescence, 48 h; further: nearly all actives have a fitted effect of over 60% in size
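Alpha7betagal+/- myoblasts (passage 13) were plated 16-24 hr, then exposed to compounds (1:260 dilution of DMSO stock) for 48 hours at 37C. After MPER lysis, β-galactosidase reporter activity was read as FDG fluorescence (ex 480/em 540) after 30 minutes.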
DRD3 agonist: agonists of human D3 dopamine receptor. P35462. D3R DiscoveRx beta-arrestin cells, luminescence, 90 min. max activation, %. 410,000 tested, 0.58% active. AID 652048; in the data active means max activation above about 30%
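Agonist mode: compounds and dopamine controls were applied to plated cells for 90 min at 37 degrees C after an overnight attachment at 1500 cells/well. Luminescent read-out followed 30 - 60 minutes at room temperature with DiscoveRx detection reagent.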
Hits are given with their value; . = inactive; ? = inconclusive; / = not tested or not shown; [ ] = another dose, or the depositor's remark. Shown are actives, neighbours in structure and some others; about 7% of the full set was active somewhere. Unless noted, the call rests on the fitted dose curve; in most records, active means well fitted curve in the direction sought with a large enough effect; inconclusive means small, poorly fitted or top-dose-only effect, or another doubt; inactive means no such curve, though single readings can be large; an effect the other way counts as inactive or inconclusive.

SMILES	ATXN2 expr inh	IL1B secr inh	D3 antag	S2 tox	Integrin act MD	DRD3 agonist
CN1CCC[C@@H]1CCNC(=O)c1c(-c2ccc3c(c2)OCO3)noc1-c1ccsc1	.	-76	.	.	.	.
Cc1cc(C)cc(OCC(=O)NC2=NCCS2)c1	.	.	.	?	.	.
CN(C)c1ccc(P(=O)(CC(=O)N/N=C/c2ccc(C#N)cc2)OCCCl)cc1 (centres undefined)	.	.	-63	.	.	.
CC(=O)S[C@@H]1CC2=CC(=O)CC[C@]2(C)[C@H]2CC[C@@]3(C)[C@@H](CC[C@@]34CCC(=O)O4)[C@H]12	.	-56	.	.	/	.
Cc1cc(C)n(-c2ccc(S(=O)(=O)N3CCOCC3)cc2[N+](=O)[O-])n1	.	.	.	.	.	.
CCCCC(=O)NC(c1ccccc1Cl)c1ccc2cccnc2c1O (centres undefined)	2.8µM	.	.	?	.	.
Cn1c(=O)c2c(nc(N3CCOCC3)n2Cc2ccccc2F)n(C)c1=O	.	/	/	.	/	.
O=C(NCc1cccs1)c1cc(-c2ccccc2)nn1CC1CC(c2cccnc2)=NO1 (centres undefined)	.	.	.	.	.	.
CC(=O)c1ccc(OC2(C)CCN(Cc3ccc4c(c3)OCCO4)C2)cc1 (centres undefined)	.	.	-69	.	/	.
Cc1ccc(-c2cc(C(F)F)nc3sc4c(=O)[nH]cnc4c23)cc1	.	.	.	.	.	.
Cc1ccccc1Nc1c(-c2cccnc2)nc2cccc(C)n12	?	.	.	?	.	.
Cn1c(CNS(=O)(=O)c2ccc(Cl)cc2)n[nH]c1=S	?	.	-60.2	.	.	.
Cc1ccc(C)c(/C=C/C(=O)c2ccccc(=O)c2O)c1	17.8µM	-63.9	-51.3	?	.	.
N#Cc1c(NC(=O)CN2C(=O)c3ccccc3C2=O)oc(-c2ccccc2)c1-c1ccccc1	.	.	?	.	.	.
O=C(NC(=S)N1CCOCC1)C12CCC3CC(CC(C3)C1)C2	.	.	.	.	.	.
Oc1ccc(C(c2nnnn2CCc2ccccc2)N2CCN(c3nc4ccccc4s3)CC2)cc1 (centres undefined)	.	-50.0	.	.	.	.
CCOC(=O)c1ccc(NC(=O)CN2CCN(c3ccccc3)CC2)cc1	.	.	.	.	.	.
CN(C)c1ccc(P(=O)(OC2CCCCC2)C(Nc2ccccc2)c2cccnc2)cc1 (centres undefined)	?	-51.9	.	.	.	.
NC1(C#Cc2ccc3oc(=O)c(-n4cc(-c5ccsc5)nn4)cc3c2)CCCCC1	.	-99	.	.	.	.
COC(=O)c1ccc(CSc2nc3c(cnn3-c3ccc(F)cc3)c(=O)[nH]2)o1	.	.	.	.	.	32
COC(=O)c1scc(-c2ccccc2)c1S(=O)(=O)Nc1cccc(C)c1C	.	/	/	.	/	.
COc1ccc(-c2nc3scc(CCNS(=O)(=O)c4ccc(F)c(C(F)(F)F)c4)n3n2)cc1OC	/	/	/	/	/	.
c1ccc(CC2CCN(Cc3ccccn3)CC2)cc1	.	.	.	.	.	.
CC(Nc1ncnc2nc[nH]c12)c1ccccc1 (centres undefined)	.	.	.	.	.	.
COc1ccc(C(CNC(=O)c2ccc(S(=O)(=O)N3CC(C)CC(C)C3)cc2)N(C)C)cc1 (centres undefined)	.	-52.2	-62.8	.	.	.
SMILES	ATXN2 expr inh	IL1B secr inh	D3 antag	S2 tox	Integrin act MD	DRD3 agonist
COC(=O)CCc1nc2cc(Cl)ccc2n(Cc2ccccc2)c1=O	/	.	.	.	.	.
Cn1c(SCc2ccccc2)nccc1=O	.	.	.	.	.	.
COc1ccccc1N1CCN(C2CCCCC2NS(=O)(=O)c2ccc(Cl)cc2)CC1 (centres undefined)	.	-71.6	.	.	.	.
CCCCCCCCN1C(=O)[C@H](CC(=O)NCc2ccc(OC)c(OC)c2)C[C@@]2(C(=O)OCC)CCCC=C12	?	-77.4	.	14.1µM	/	.
COc1ccccc1C(CCNCc1ccccc1)c1ccc(OC(C)C)cc1 (centres undefined)	28µM	-89	.	?	.	.
Nc1nc(Sc2ccc([N+](=O)[O-])c3nonc23)c2[nH]cnc2n1	14µM	-119	-60	/	.	.
CC1CCCC(NC(=O)NC(=O)CCl)C1C (centres undefined)	.	-63	.	.	.	.
O=C(C=Cc1ccccc1)c1cccs1	.	.	.	?	.	.
COc1ccc(CN2CC(=O)N(c3cccc(Cl)c3)C2=S)cc1OC	.	.	.	.	.	.
O=c1c2ccccc2nnn1CSc1ncnc2ccccc12	.	-81	?	.	.	.
CC(=O)c1cccc(S(=O)(=O)N2CCCC(c3nc4c(nnn4Cc4ccccc4Cl)c(=O)[nH]3)C2)c1 (centres undefined)	.	-70.4	.	.	.	.
COc1ccc(-c2c(-c3cc(OC)cc(OC)c3)n(C)c3ccc(-c4cnc(N)nc4)cc23)cc1	.	.	.	.	.	.
COc1cc(NC(=O)c2ccccc2)c(OC)cc1NC(=O)Cc1ccc(Br)cc1	.	.	.	.	?	.
CCN1CCc2[nH]c3ccccc3c2C1	/	.	?	?	.	.
Cc1cccc2sc(NS(=O)(=O)c3ccccc3)nc12	.	.	-64	.	.	.
COc1cccc(C2CC(c3ccc(Br)cc3)=NN2C(=O)c2ccncc2)c1OC (centres undefined)	.	-50	.	.	.	.
CCC(C)NC(=O)/C=C1\Sc2ccccc2NC1=O (centres undefined)	.	-61	.	.	.	.
CCOC(=O)C1=C(c2ccccc2)NC(SCC(=O)NC2CCCCC2)=C(C#N)C1c1ccco1 (centres undefined)	.	-55	?	.	.	.
Oc1ccc(Cl)cc1C1=Nc2ccccc2N=C(c2cccc(Br)c2)C1	.	/	/	.	/	.
COc1ccc2c(c1)c1nc(SCC(C)C)n(CCO)c(=O)c1n2C	.	.	.	.	.	.
COc1ccc(S(=O)(=O)n2oc(=O)cc2-c2ccccc2)cc1OC	.	.	.	.	.	.
CSc1nnc(NC(=O)c2cc(=O)c3cc(C)cc(C)c3o2)s1	.	.	.	25µM	.	.
O=C1CSC(=S)N1/N=C/c1ccc(C(F)(F)F)cc1	.	.	.	.	?	.
O=C(COc1ccccc1)NCC(=O)N/N=C/c1cc(Br)ccc1OCc1ccccc1	/	-53	.	.	.	.
COCCCNC(=O)c1cc2c(=O)n3cccc(C)c3nc2n(C(C)C)c1=N	.	-69	.	/	.	.
CCCS(=O)(=O)N1CCCC(C(=O)NCCc2ccccc2)C1 (centres undefined)	.	.	.	.	.	.
COCCNC(=O)/C(C#N)=C/c1ccc(O)cc1	/	.	.	.	.	.
O=C(c1ccc(S(=O)(=O)Cc2ccccc2Cl)c([N+](=O)[O-])c1)N1CCOCC1	.	-100	.	.	.	.
COc1cc2nc(C3CCC3)n(NC(=O)c3ccco3)c(=O)c2cc1OC	.	-57.3	.	.	.	.
O=C(Nc1cccnc1)c1ccc(S(=O)(=O)c2ccc(Cl)cc2)cc1	.	-66	.	.	.	.
